BCR signal inh – inhibitors of chronic active B-cell receptor signaling; 0.05% of 340,000 active; Potency, µM (series often up to 46.1 µM), for the others: at the highest dose activity change, negative = inhibition, actives largely listed as inhibitors; AID 493014; ABC-DLBCL IkBa-CBG/CBR reporter, luminescence ratio, 4 h; active = well fitted inhibition curve with a large enough effect in the signal ratio, with a control signal flat, not every such curve was filed as active; inconclusive = small, poorly fitted or top-dose-only effect, or effect the other way, or a change in a side signal; the % refers to the signal ratio;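 also: potency is read from the fitted curve at half-maximal effect; plate controls were basal doxycycline-induced cells for no effect and cells given 10 µM MG132 for full effect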
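Doxycycline induced both beetle luciferases in TMD8 lymphoma cells; IKK-driven degradation limits the IkappaBalpha-fused green signal, while red luminescence normalises for cell number and nonspecific effects. Compounds tested up to 46 uM, 4 hrs.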
DRD3 antagonist – antagonists of human D3 dopamine receptor. 2.5% of 360,000 active. P35462. max response, negative = inhibition, %. D3R cells, DiscoveRx beta-arrestin luminescence, antagonist mode; active compounds read low. AID 652054; in the data active = max response below about -50%; inconclusive = no clear call, values can overlap the other calls; also: % is scaled to controls: 0 for no effect and ±100 for the full control effect
Target sequence (P35462 whole entry, looked up): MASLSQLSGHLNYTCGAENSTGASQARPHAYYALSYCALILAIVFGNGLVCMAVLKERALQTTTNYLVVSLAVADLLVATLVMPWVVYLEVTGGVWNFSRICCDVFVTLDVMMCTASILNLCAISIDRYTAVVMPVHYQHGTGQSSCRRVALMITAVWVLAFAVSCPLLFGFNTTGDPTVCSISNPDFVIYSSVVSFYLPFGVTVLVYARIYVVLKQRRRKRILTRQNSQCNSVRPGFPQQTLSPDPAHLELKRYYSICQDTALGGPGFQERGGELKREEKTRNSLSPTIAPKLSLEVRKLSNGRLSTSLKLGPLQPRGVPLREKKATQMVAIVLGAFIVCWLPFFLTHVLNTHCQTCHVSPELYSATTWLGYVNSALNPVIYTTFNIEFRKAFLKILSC
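Cells plated overnight at 1500 cells/well, then exposed to library compounds with dopamine controls for 90 minutes at 37 degrees C. DiscoveRx reagent added for 30–60 minutes at room temperature; luminescence read, quantitative HTS format.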
D3 ag – D3 dopamine receptor (human) agonism; max activation, %; 0.58% of 410,000 active; P35462; D3R DiscoveRx beta-arrestin cells, luminescence, 90 min; in the data active = max activation above about 30%; also: 0% is about no effect
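Agonist mode: compounds and dopamine controls were applied to plated cells for 90 min at 37 degrees C after an overnight attachment at 1500 cells/well. Luminescent read-out followed 30 - 60 minutes at room temperature with DiscoveRx detection reagent.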
D1 PAM – potentiators of human D1 dopamine receptor; HEK293 TREx D1 cells, calcium flux, dopamine EC20 potentiation; potentiation, % at 10 µM; 0.036% of 360,000 active; AID 504651; in the data active = potentiation above about 30%; also: 0% is about no effect
D1 antag – antagonists of human D1 dopamine receptor | P21728 | activity change, negative = inhibition, % at 10 µM | 3.2% of 360,000 active | AID 504652 | HEK293 TREx D1 cells, calcium flux, dopamine EC80; active compounds read low; in the data active = activity change below about -30%; also: % is scaled to controls: 0 for no effect and ±100 for the full control effect
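Tetracycline-induced HEK293 Trex D1 cells, force-coupled to calcium, dye-loaded; compounds added and read 180 s, then EC80 dopamine added and calcium flux tracked kinetically another 180 s.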
D1 agonist – agonists of human D1 dopamine receptor | AID 504660 | HEK293 T-REx D1 cells, calcium flux, agonist mode | activation, % at 2 µM | 1% of 360,000 active; in the data active = activation above about 30%; also: 0% is about no effect
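Inducible HEK293 T-REx D1 cells, force-coupled to calcium signalling, were plated at 4000 cells/well with tetracycline and held overnight at 30 C. After no-wash calcium dye loading, compound-evoked calcium rise over 180 s flagged agonists.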
* marks the source's active call; other numbers are inactive results; ? = inconclusive; / = not tested or not shown. The list is not random: actives were taken first. Their share in the collection is about 6%.

SMILES | BCR signal inh | DRD3 antagonist | D3 ag | D1 PAM | D1 antag | D1 agonist
COC(Cc1nnc(SC)n1-c1ccc(Cl)cc1)OC | 1% | 5 | 4 | / | / | /
CCc1c(C)c2ccc(OCC(=O)N(C)C)c(C)c2oc1=O | 0% | 21 | 12 | 1 | 1 | 7
CCCCCCSc1ccc(-c2nc3ccccn3c2NCCCC)cc1 | 15% | 82 | 82* | 1 | -5 | 1
COc1ccccc1N1CCN(C(c2ccccn2)c2nnnn2C2CCCCC2)CC1 (stereo not given) | 19% | -66* | 1 | -6 | 12 | 5
C=CCNC(=O)COC(=O)c1ccc(Sc2nncn2C)c([N+](=O)[O-])c1 | -1% | -11 | 1 | 2 | -32* | 0
COc1ccc(C(=O)C2CCCN(C(=O)CSC)C2)cc1OC (stereo not given) | 0% | -7 | 0 | -1 | 18 | 5
Fc1ccc(-c2noc3ncnc(NCc4ccc(Cl)cc4)c23)cc1 | / | / | 6 | -6 | 4 | 1
COc1ccc(C(=O)Nc2ccc3nc(SCC(=O)N4CCc5ccccc54)sc3c2)cc1 | / | / | 5 | 0 | 13 | 4
CCOc1ccc(CCNC(=O)C2CCN(c3ncnc4c3nc3n4CCCCC3)CC2)cc1 | / | / | 66* | -1 | -14 | 0
O=C(NCCSCc1cccc(Cl)c1)C1CCN(S(=O)(=O)Cc2ccccc2)CC1 | / | / | 1 | 2 | -10 | -2
COCc1ccc(CN2CCC(n3nccc3NC(=O)c3ccc4c(c3)OCO4)CC2)o1 | / | -22 | -3 | / | / | /
Cc1cc(OCC(=O)OCC(=O)c2ccc[nH]2)ccc1Cl | 4% | 2 | -2 | -3 | -34* | 10
CCCCN(CC)CCCNC(=O)c1ccc2c(c1)NC(=O)CN2C | -3% | / | -8 | -1 | 2 | -2
CN1CCN(C(=O)C2(NC(=O)Nc3cccc(F)c3)CCCCC2)CC1 | 1% | -29 | -2 | -4 | -30* | 3
Cc1ccc(C(=O)CSC2=C(C#N)C(c3ccco3)C3=C(CC(C)(C)CC3=O)N2)cc1 (stereo not given) | 0% | -59* | -1 | 4 | -6 | 4
Cc1cccc(OCC(=O)Nc2ccc(-c3nc4ccccc4o3)cc2)c1C | / | / | -6 | -1 | 8 | 4
COc1cccc(-n2c(SCC(=O)N3CCCc4ccccc43)nc3c([nH]c4ccccc43)c2=O)c1 | / | / | -3 | 3 | -35* | 0
CCNC(=O)C1(C)CCCN(C(=O)c2ccnc(Cl)c2)C1 (stereo not given) | / | 33 | 7 | / | / | /
CC(C)Cc1ccc(C(C)C(=O)Nc2ccccc2O)cc1 (stereo not given) | 1% | -22 | -7 | -17 | -26 | 65*
COc1ccc(/C=N/NC(=O)c2cc3c(ccc4ccccc43)o2)cc1OC | 10% | 3 | 1 | -6 | -15 | 1
O=C(CCN1C(=O)C2C3C=CC(C3)C2C1=O)N1CCN(c2ccccc2Cl)CC1 (stereo not given) | ? | -80* | -9 | -6 | 15 | 5
CCN(CC)c1ccc(CNc2nc3ccccc3n2CCN2CCCCC2)cc1 | ? | -19 | -22 | 0 | / | 5
C=CCn1c(O)c(N=Nc2ccccc2)c2ccccc21 | ? | -12 | -12 | 14 | 10 | 6
CCOc1ccc2nc(S(=O)(=O)NC(=O)C3(C)CCN3C(=O)c3cc(C)n(C)n3)sc2c1 (stereo not given) | / | 17 | 9 | / | / | /
O=C(CCCCn1c(=O)c2ccccc2n(Cc2ccccc2F)c1=O)NCc1ccc2c(c1)OCO2 | / | / | 2 | 1 | 4 | 2
SMILES | BCR signal inh | DRD3 antagonist | D3 ag | D1 PAM | D1 antag | D1 agonist
CC(=O)c1cc(C#N)c(SCCC(C)C)nc1C | ? | 24 | 7 | 0 | -41* | 8
COC(=O)c1cccc(CN2C(=O)SC(Nc3ccccc3C)C2=O)c1 (stereo not given) | / | / | -3 | -9 | -13 | 3
O=C(O)/C=C/C(=O)N1CCN(c2cccc(Cl)c2)CC1 | -1% | -60* | -17 | -20 | -41* | 6
Cc1cccc(N(C)c2cc(-c3ccc(F)cc3)nc3ccnn23)c1 | / | -8 | -13 | / | / | /
O=C(NCc1ccccc1Cl)c1csc(COCCO)n1 | / | 22 | 5 | / | / | /
CC1CN(CCCCOc2ccc(F)cc2)CC(C)O1 (stereo not given) | -9% | -50* | -18 | -6 | / | 0
Cc1ccccc1OCC(=O)OCC(=O)c1ccc[nH]1 | ? | 0 | -3 | -6 | -32* | 2
O=C1NC2(C=Cc3c(ccc4ccccc34)O2)Oc2ccccc21 (stereo not given) | ? | -51* | -4 | -2 | -1 | -1
S=c1[nH]nc(-c2ccc(Br)o2)n1Cc1ccccc1 | ? | -82* | -37 | -1 | 4 | 1
COc1ccc(/C=C/C(=O)NCC(=O)N/N=C/c2cc(Br)ccc2OC)cc1 | 5% | -58* | -40 | 5 | 15 | 1
Cc1ccc(-c2cc(C(=O)NCCc3ccccc3)c3ccccc3n2)cc1C | ? | / | 7 | -2 | -31* | 2
CCOC(=O)c1sc2nc(C)nc(NCCc3ccccn3)c2c1C | ? | -2 | 5 | -2 | -3 | 3
Cc1cccc(CN2CCN([C@H]3CS(=O)(=O)N[C@@H]3COCc3ccccc3)CC2)c1 | / | -18 | -6 | / | / | /
CC(=O)NC(c1ccc(C)cc1)c1cc(Cl)c2cccnc2c1O (stereo not given) | 2% | -79* | -15 | 5 | -7 | 15
CC(C)c1ccc(OCCCN2CCCC2)cc1 | 6% | ? | -6 | 11 | 15 | 4
COc1cccc(/C=N/Nc2nc(Nc3ccc([N+](=O)[O-])cc3)nc(N3CCCC3)n2)c1O | ? | -119* | -30 | -1 | 17 | 3
COc1ccccc1NC(=O)CSCc1cc(=O)c2c(C)cc(C)cc2[nH]1 | / | / | -6 | -3 | -4 | 2
Cc1cccc(-c2nc(CCNC(=O)COc3ccccc3)cs2)c1 | / | / | -1 | 0 | -29 | 0
O=[N+]([O-])c1ccc(N=Nc2c(Cl)cc(O)cc2Cl)cc1 | ? | -13 | -1 | -13 | -46* | 21
COc1ccc(NC(=O)Cc2noc3ccc(C)cc23)cc1Cl | / | / | -21 | -5 | -31* | -1
O=C(O)CCC(=O)N1CCN(c2nc3ccccc3s2)CC1 | 10% | -15 | 4 | 2 | -69* | 0
Cc1ccc(CN2CCC(C(=O)Nc3cccc(-c4cccc(F)c4)c3)CC2)o1 | 2% | 0 | -3 | -1 | 2 | 2
